Screening results: PubChem BioAssay, National Center for Advancing Translational Sciences (NCATS)
Tb PYK inh: T. brucei pyruvate kinase inhibition | Q57TT1 | TbPYK enzyme, Kinase-Glo Plus ATP luminescence, 45 min | Potency, µM (doses to about 76.8 µM), actives largely listed as inhibitors | 410,000 compounds, 0.12% hits; further: nearly all actives have a fitted effect of over 50% in size
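Screened from lowest to highest concentration, compounds were pinned into TbPYK/substrate mixtures, and ADP (130 uM final) was added. Plates sat at room temperature for 45 min prior to Kinase-Glo Plus detection by luminescence.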
Giardia FBPA inh: Giardia lamblia aldolase inhibition | purified Giardia FBPA | AID 2451 | A8B2U2 | 290,000 compounds, 0.71% hits | Potency, µM (top dose mostly 59.6 µM), usual class: inhibitors; further: nearly all actives have a fitted effect of over 55% in size
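40 nM FBPA preincubated 10 min at RT with compound (up to 57.5 uM final), then substrate plus GAPDH/TPI/NAD/arsenate coupling and diaphorase/resazurin added. Fluorescence read after 20 min at RT, 525/598 nm.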
Shiga toxin inh: Shiga toxin inhibition; inhibition, % at 38.7 µM; Vero cells, Shiga toxin protein synthesis inhibition reporter; 290,000 compounds, 9.2% hits; AID 2315; in the data active means inhibition mostly above about 28%, no sharp cut-off; inactive means mostly below about 43%
CHX counter: counter-screen hit for Shiga toxin inhibitors, cycloheximide | cell reporter, cycloheximide protein synthesis inhibition counterscreen | 300,000 compounds, 12% hits | max response, %; in the data active means max response mostly above about 13%, no sharp cut-off; inactive means mostly below about 14%; further: read at 38.3 µM for the half of the compounds with a filed dose
LmPK inh: LmPK (Leishmania mexicana) enzyme inhibition; 290,000 compounds, 0.37% hits; purified LmPK, Kinase-Glo ATP luminescence, 1 h; Potency, µM (highest dose often 57.5 µM), hits mostly inhibitors; AID 1721; Q27686
Target sequence (Q27686 whole entry, looked up): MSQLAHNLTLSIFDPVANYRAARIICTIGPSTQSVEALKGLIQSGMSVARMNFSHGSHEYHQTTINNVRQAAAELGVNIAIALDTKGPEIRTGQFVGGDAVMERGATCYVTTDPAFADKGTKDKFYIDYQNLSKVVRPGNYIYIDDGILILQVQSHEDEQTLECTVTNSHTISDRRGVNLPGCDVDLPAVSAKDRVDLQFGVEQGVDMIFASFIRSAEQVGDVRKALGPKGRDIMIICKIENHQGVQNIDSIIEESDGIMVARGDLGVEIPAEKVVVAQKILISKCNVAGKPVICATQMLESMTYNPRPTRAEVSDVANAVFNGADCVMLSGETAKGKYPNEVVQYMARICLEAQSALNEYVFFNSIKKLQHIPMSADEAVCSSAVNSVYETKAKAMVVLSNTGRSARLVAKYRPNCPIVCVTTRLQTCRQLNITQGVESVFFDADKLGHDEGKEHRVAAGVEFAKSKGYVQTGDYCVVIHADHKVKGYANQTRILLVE
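Pyruvate kinase activity monitored as ATP production (luciferase luminescence). Conditions: 0.1 nM enzyme, 0.5 mM PEP, 0.1 mM ADP, 1 h, RT; normalized against uninhibited and no-enzyme wells.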
RE007 growth inh: less growth of the S. pombe RE007 Vpr strain | S. pombe RE007 Vpr strain, BacTiter-Glo ATP luminescence, 24 h | Potency, µM (top dose mostly 92.2 µM), actives largely listed as inhibitors | 360,000 compounds, 0.21% hits | AID 651644; active means well fitted falling curve with a large enough effect; further: nearly all actives have a fitted effect of over 50% in size
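Fission yeast RE007 carrying one integrated HIV-1 vpr copy, seeded at OD 0.01 in PMG+AL medium with 23 nL pinned compound. Grown 24 h at 30 degrees; viability read by BacTiter-Glo luminescence after 5 min.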
Each line names hits and unclear results; the compound was inactive in the other large screens. Only a selection was taken, and hits are over-represented in it overall. Unless noted, the call rests on the fitted dose curve; in most records, active means well fitted curve in the direction sought with a large enough effect; inconclusive means small, poorly fitted or top-dose-only effect, or another doubt; inactive means no such curve, though single readings can be large; an effect the other way counts as inactive or inconclusive.

CCCCn1c(=N)n(CC(=O)c2ccc(OC)cc2)c2ccccc21	none (no result: Tb PYK inh, RE007 growth inh)
Cc1ccn2cc(-c3cccc(NS(C)(=O)=O)c3)nc2c1	Shiga toxin inh 59.0, CHX counter 59.6
Fc1cccc(CSc2nc3ncc(Cl)cc3[nH]2)c1	CHX counter 20
COc1ccc(CCNC(=O)CCSCc2ccccc2Cl)cc1OC	none (no result: Giardia FBPA inh, Shiga toxin inh, CHX counter, LmPK inh, RE007 growth inh)
CCCS(=O)(=O)N1CCN(Cc2ccncc2)CC1	none
Cc1ccn2cc(-c3ccc(NS(=O)(=O)c4ccccc4)cc3)nc2c1	Shiga toxin inh 12.9
O=C(Cn1ncc2c3ccccc3n(Cc3cccc(Cl)c3)c2c1=O)N1CCCCCC1	none (no result: Giardia FBPA inh, Shiga toxin inh, CHX counter, LmPK inh, RE007 growth inh)
Cc1cccc(NC(=O)c2ccccc2C(=O)Nc2cccc(C)c2)c1	none (no result: Giardia FBPA inh, Shiga toxin inh, CHX counter, LmPK inh)
O=C(N/N=C/c1ccccc1)C(=O)N/N=C/c1ccccc1	none
Cc1cccc(C(=O)Nc2sc3c(c2C(=O)O)CCC3)c1	Giardia FBPA inh inconclusive, Shiga toxin inh 103, CHX counter 42, RE007 growth inh inconclusive
CCOC(=O)CCCC(=O)N1CCOCCOCCN(C(=O)CCCC(=O)OCC)CCOCCOCC1	Shiga toxin inh 63, CHX counter 43
COc1cccc(CCc2nnc(CCC(=O)NCCC3CCCCO3)o2)c1 (configuration not stated)	CHX counter 18
COc1ccc(NC(=O)N2CCCC(C(=O)NCCc3ccccc3)C2)cc1 (configuration not stated)	Shiga toxin inh 65, CHX counter 34
CC(C)c1cnc2c(c1SCC(=O)c1ccccc1)c(=O)n(C)c(=O)n2C	none (no result: Giardia FBPA inh, Shiga toxin inh, CHX counter, LmPK inh, RE007 growth inh)
c1ccc(-c2cnc(-c3cccnc3)o2)cc1	CHX counter 49
CCN(c1cccc(C)c1)S(=O)(=O)c1cc(CN2C(=O)c3cccnc3C2=O)ccc1OC	Shiga toxin inh 92.2, CHX counter 19.2
COc1cc(C(=S)N2CCCC2)ccc1OCc1ccccc1	Shiga toxin inh 66, CHX counter 30
CN(C)/C=C1\SC(=S)N(c2ccc(Br)cc2)C1=O	Shiga toxin inh 46.2, CHX counter 33.5
C#Cc1ccc([C@@H]2C=C(C(=O)OCC=C)O[C@H](OCc3ccc(CO)cc3)C2)cc1	Shiga toxin inh 23, CHX counter 31
COC(=O)c1cc(-c2c(C)nn(-c3ccccc3)c2C)n[nH]1	Shiga toxin inh 58, CHX counter 26
Cc1cc2nc3ccc(=[N+](C)C)cc-3sc2cc1N	Tb PYK inh inconclusive, Giardia FBPA inh inconclusive, Shiga toxin inh 48, CHX counter 36, LmPK inh 14µM, RE007 growth inh inconclusive
O=C(CNC(=O)c1ccncc1)N/N=C/c1ccccc1[N+](=O)[O-]	Shiga toxin inh 58, CHX counter 23
CCOc1ccc(N2C(=O)CC(N(C)Cc3ccccc3)C2=O)cc1 (configuration not stated)	RE007 growth inh 35µM
CCOC(=O)c1ccc(NC(=O)CC2Sc3ncnn3C2=O)cc1 (configuration not stated)	Giardia FBPA inh inconclusive, RE007 growth inh 32µM
Cc1cccc(C(=O)NCC(=O)NNC(=O)c2ccccc2O)c1	none (no result: Giardia FBPA inh, Shiga toxin inh, CHX counter, LmPK inh)
Cn1c(CN2CCCCC2)nc2cc(NC(=O)c3ccccc3Cl)ccc21	Shiga toxin inh 72.4, CHX counter 44.2
Cc1cc(=O)oc2cc(NC(=O)Cc3ccccc3)ccc12	Shiga toxin inh 45
CCCCC(=O)Nc1sc2c(c1C(N)=O)CCC2	Shiga toxin inh 45, CHX counter 32
CCCCN1C(=O)C(=O)NC[C@@H]1Cc1ccc(O)cc1	none (no result: Giardia FBPA inh, Shiga toxin inh, CHX counter, LmPK inh)
O=C1N=C(N2CCCC2)S/C1=C\C=C\c1ccccc1	Shiga toxin inh 69, CHX counter 47
Cn1c(=O)[nH]c(=O)c2c1[nH]c(=S)n2Cc1ccc(Cl)cc1	Tb PYK inh 5.6µM, Giardia FBPA inh inconclusive, LmPK inh inconclusive (no result: RE007 growth inh)
Nc1ccccc1SCC(=O)N1CCc2ccccc21	CHX counter 41
COc1ccc(CCNC(=O)COC(=O)c2cc3ccccc3oc2=O)cc1OC	none (no result: Giardia FBPA inh, Shiga toxin inh, CHX counter, LmPK inh)
COc1cc(Cl)c(C)cc1NC(=O)CN1c2ccccc2S(=O)(=O)c2ccccc21	none (no result: Giardia FBPA inh, Shiga toxin inh, CHX counter, LmPK inh, RE007 growth inh)
Cc1ccc(NC(=O)c2ccc3c(=O)n4c(nc3c2)CCCCC4)cc1F	none
CCc1ccc(C(=O)c2cn(CC(=O)Nc3ccc4c(c3)OCO4)c3ccc(OC)cc3c2=O)cc1	none (no result: Giardia FBPA inh, Shiga toxin inh, CHX counter, LmPK inh, RE007 growth inh)
O=c1c2ccccc2sn1-c1cc(S(=O)(=O)N2CCOCC2)ccc1N1CCOCC1	Tb PYK inh 4.5µM, Giardia FBPA inh inconclusive
CCN=c1scc(-c2ccco2)n1/N=C/c1ccc(O)cc1	Shiga toxin inh 69, CHX counter 39
CC(C)(C)OC(=O)N1CCC(c2c(C(=O)N3CCN(c4ccccc4F)CC3)cnn2-c2ccccc2Cl)CC1	none (no result: Giardia FBPA inh, Shiga toxin inh, CHX counter, LmPK inh, RE007 growth inh)
O=C1C=C(Nc2ccccc2O)c2ccccc2C1=O	Giardia FBPA inh 17.7µM, Shiga toxin inh 84.5, CHX counter 16.8, RE007 growth inh inconclusive
FC(F)(F)c1ccc(NCCc2ccccc2)nc1	CHX counter 14
c1ccc(CSc2nnc(-c3cccs3)o2)cc1	Shiga toxin inh 101, CHX counter 46
CCc1nn(CC(=O)NCCCOC)c(=O)c2cc3occc3n12	none (no result: Giardia FBPA inh, Shiga toxin inh, CHX counter, LmPK inh, RE007 growth inh)
Cc1ccc(Cl)cc1-n1nnc(-c2nc(-c3ccc4c(c3)OCO4)no2)c1C	none (no result: Giardia FBPA inh, Shiga toxin inh, CHX counter, LmPK inh, RE007 growth inh)
O=C(OCc1csc(-c2ccccc2)n1)c1ccccc1O	Shiga toxin inh 110, CHX counter 61, LmPK inh inconclusive
Cn1c(=O)[nH]c(=O)c2cc(C(=O)c3cc(F)ccc3O)cnc21	none
Cc1ccc(SCc2ccc(C(=O)N3CCCCC3)cc2)cc1	Shiga toxin inh 59, CHX counter 28
CCc1c(C)nc2cc(-c3ccc(Cl)cc3)[nH]n2c1=O	Shiga toxin inh 35, CHX counter 35
CC(C)(C)n1ncc2c(=O)n(CC(=O)NCc3ccc(F)cc3)cnc21	Shiga toxin inh 54, CHX counter 27
CCC(CC)C(=O)Nc1nc2c(s1)CC(C)CC2 (configuration not stated)	none (no result: Giardia FBPA inh, Shiga toxin inh, CHX counter, LmPK inh, RE007 growth inh)
Cc1cc(C)n2nc(SCCOc3ccccc3)nc2n1	CHX counter 11
COCCn1c(=O)c(-c2ccc(F)cc2)nc2cnc(OCc3ccccc3)nc21	none (no result: Shiga toxin inh, CHX counter, LmPK inh, RE007 growth inh)
Cc1ccc(-c2ccc(CCC(=O)O)n2CC2CCCO2)cc1 (configuration not stated)	CHX counter 13.6
O=c1oc(-c2cccs2)nc2sc3c(c12)CCCCC3	Shiga toxin inh 59, CHX counter 26
CC1(C)CC(=O)C=C(NNC(=O)c2ccc(N)cc2)C1	none
CC(C)N(C(C)C)S(=O)(=O)c1ccc(N2CCc3ccccc3C2)nc1	Shiga toxin inh 58, CHX counter 32
COc1ccc(OC)c(-c2nc3c(C#N)c[nH]n3c2NC2CCCCC2)c1	none (no result: Giardia FBPA inh, Shiga toxin inh, CHX counter, LmPK inh, RE007 growth inh)
